Assay results: PubChem BioAssay AID1159580 (chemical genetic matrix, 2015)
In all, about 5,500 compounds went through this assay and about 2,000 (36%) were called active. Another 18% or so got no clear call; they are omitted. No stated cut-off is given here; in the data, active means normalized growth mostly below about 0.91 (no sharp cut-off); inconclusive means no clear call, values can overlap the other calls; inactive means mostly above about 0.92. The list shows a part of the results.

Experiment: chemical genetic growth profiling, strain panel (AID 1159580);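 further: tested at 20 µM; growth read once vehicle control cultures reached saturation at 30 °C; 1 = growth at the plate median or of vehicle wells; lower values mean less growth of the strain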
Conditions: growth OD
[1] = S. cerevisiae deletion strains, locus YAL013W, strain DEP1, hits give low values
[2] = S. cerevisiae deletion strains, locus YBR229C, strain ROT2, hits give low values
[3] = S. cerevisiae deletion strains, locus YCL061C, strain MRC1, hits give low values
[4] = S. cerevisiae deletion strains, locus YDL101C, strain DUN1, hits give low values
[5] = S. cerevisiae deletion strains, locus YDL134C, strain PPH21, hits give low values
[6] = S. cerevisiae deletion strains, locus YDR150W, strain NUM1, hits give low values
[7] = S. cerevisiae deletion strains, locus YEL061C, strain CIN8, hits give low values
[8] = S. cerevisiae deletion strains, locus YGR078C, strain PAC10, hits give low values
[9] = S. cerevisiae deletion strains, locus YHR030C, strain SLT2, hits give low values
[10] = S. cerevisiae deletion strains, locus YHR087W, strain rtc3, hits give low values
[11] = S. cerevisiae deletion strains, locus YJR043C, strain POL32, hits give low values
[12] = S. cerevisiae deletion strains, locus YJR075W, strain HOC1, hits give low values
[13] = S. cerevisiae deletion strains, locus YKL190W, strain CNB1, hits give low values
[14] = S. cerevisiae deletion strains, locus YLR039C, strain RIC1, hits give low values
[15] = S. cerevisiae deletion strains, locus YLR058C, strain SHM2 (second series), hits give low values
[16] = S. cerevisiae deletion strains, locus YLR085C, strain ARP6, hits give low values
[17] = S. cerevisiae deletion strains, locus YLR262C, strain YPT6, hits give low values
[18] = S. cerevisiae deletion strains, locus YML094W, strain GIM5, hits give low values
[19] = S. cerevisiae deletion strains, locus YMR219W, strain ESC1, hits give low values
[20] = S. cerevisiae deletion strains, locus YMR263W, strain SAP30, hits give low values
[21] = S. cerevisiae deletion strains, locus YNL153C, strain GIM3, hits give low values
[22] = S. cerevisiae deletion strains, locus YNL298W, strain CLA4 (second series), hits give low values
[23] = S. cerevisiae deletion strains, locus YNL322C, strain KRE1, hits give low values
[24] = S. cerevisiae deletion strains, locus YNR030W, strain Alg12, hits give low values
[25] = S. cerevisiae deletion strains, locus YPL055C, strain LGE1, hits give low values
[26] = S. cerevisiae deletion strains, locus YPL241C, strain CIN2, hits give low values
[27] = S. cerevisiae deletion strains, locus YPR135W, strain CTF4, hits give low values
[28] = S. cerevisiae strains, strain wild type, hits give low values
[29] = S. cerevisiae deletion strains, locus YJL187C, strain SWE1, hits give low values

Measured: normalized growth

O=C(O)CC(CC(=O)Nc1ccc(I)cc1F)c1ccc(C(F)(F)F)cc1 (stereo not given)
inactive: [1] 0.99 | [2] 0.99 | [3] 0.978 | [4] 0.985 | [5] 0.981 | [6] 0.972 | [7] 1 | [8] 1 | [9] 1 | [10] 0.981 | [11] 1 | [12] 0.943 | [13] 1.01 | [14] 1.02 | [15] 0.975 | [16] 1 | [17] 1.02 | [18] 0.989 | [19] 0.984 | [20] 0.969 | S. cerevisiae deletion strains, locus YNL128W, strain TEP1, hits give low values 0.995 | [21] 1.01 | [22] 1.05 | [23] 0.973 | [24] 0.927 | [25] 0.968 | [26] 0.986 | [27] 1.03 | [28] 1

FC(F)(F)c1cc(-n2c(CCc3nc(-c4ccc(Cl)cc4)no3)n[nH]c2=S)cc(C(F)(F)F)c1
inactive: [1] 0.996 | [2] 0.991 | [3] 0.985 | [4] 0.946 | [6] 0.867 | [7] 1.04 | [8] 0.963 | S. cerevisiae deletion strains, locus YGR229C, strain SMI1, hits give low values 0.991 | [9] 0.993 | [10] 1.03 | [29] 1.01 | [11] 0.978 | [12] 0.978 | [14] 1.05 | [15] 1.01 | [16] 0.97 | [17] 1.02 | [18] 1.03 | [19] 0.994 | [20] 0.957 | [21] 0.95 | [22] 0.981 | [23] 0.989 | [24] 0.975 | S. cerevisiae deletion strains, locus YOL006C, strain TOP1, hits give low values 0.994 | [25] 0.994 | [26] 0.965 | [27] 0.879

O=C(NCc1nc(-c2ccc(C(F)(F)F)cc2)no1)Nc1ccc(F)cc1F
active: [5] 0.857
inactive: [1] 1.01 | [2] 0.987 | [4] 0.975 | [6] 1.03 | [7] 0.996 | [8] 0.996 | [9] 1.07 | [10] 0.973 | [29] 0.997 | [11] 1 | [12] 0.967 | [13] 1.01 | [14] 0.981 | [15] 1.01 | [16] 1.04 | [17] 1.02 | [18] 0.968 | [19] 1 | S. cerevisiae deletion strains, locus YMR307W, strain GAS1, hits give low values 0.894 | [21] 0.987 | [22] 1.03 | [23] 1.02 | [24] 0.988 | [25] 0.846 | [26] 0.966 | [27] 1.01 | [28] 1.02

C=Cc1c(C)c2[n-]c1=Cc1[n-]c(c(CC)c1C)C=c1[n-]c3c(c1C)C(=O)C(C(=O)[O-])C=3c1[n-]c(c(C)c1CCC(=O)[O-])C=2.[Cu] (stereo not given)
active: S. cerevisiae deletion strains, locus YAL030W, strain snc1, hits give low values 1.09 [resistant] | S. cerevisiae deletion strains, locus YCR088W, strain abp1, hits give low values 1.11 [resistant] | S. cerevisiae deletion strains, locus YDL040C, strain nat1, hits give low values 1.08 [resistant] | S. cerevisiae deletion strains, locus YDR001C, strain nth1, hits give low values 1.1 [resistant] | S. cerevisiae deletion strains, locus YDR069C, strain doa4, hits give low values 1.12 [resistant] | S. cerevisiae deletion strains, locus YDR137W, strain rgp1, hits give low values 1.16 [resistant] | S. cerevisiae deletion strains, locus YDR195W, strain ref2 1.28 [resistant] | S. cerevisiae deletion strains, locus YDR297W, strain sur2, hits give low values 1.08 [resistant] | S. cerevisiae deletion strains, locus YDR334W, strain swr1, hits give low values 1.11 [resistant] | S. cerevisiae deletion strains, locus YEL061C, strain CIN8 (second series), hits give low values 1.09 [resistant] | S. cerevisiae deletion strains, locus YER016W, strain bim1, hits give low values 1.09 [resistant] | S. cerevisiae deletion strains, locus YER111C, strain swi4, hits give low values 1.09 [resistant] | S. cerevisiae deletion strains, locus YER155C, strain BEM2 (second series), hits give low values 1.17 [resistant] | S. cerevisiae deletion strains, locus YGL227W, strain vid30, hits give low values 1.1 [resistant] | S. cerevisiae deletion strains, locus YHR013C, strain ard1, hits give low values 1.18 [resistant] | S. cerevisiae deletion strains, locus YJL095W, strain BCK1 (second series), hits give low values 1.09 [resistant] | S. cerevisiae deletion strains, locus YJL115W, strain asf1, hits give low values 1.11 [resistant] | S. cerevisiae deletion strains, locus YJL129C, strain trk1, hits give low values 1.15 [resistant] | S. cerevisiae deletion strains, locus YJL154C, strain vps35, hits give low values 1.09 [resistant] | [29] 1.08 [resistant] | S. cerevisiae deletion strains, locus YKR026C, strain gcn3, hits give low values 1.1 [resistant] | S. cerevisiae deletion strains, locus YKR091W, strain srl3, hits give low values 1.08 [resistant] | S. cerevisiae deletion strains, locus YLL026W, hits give low values 1.08 [resistant] | S. cerevisiae deletion strains, locus YLL041C, strain sdh2, hits give low values 1.08 [resistant] | S. cerevisiae deletion strains, locus YMR125W, strain sto1, hits give low values 1.13 [resistant] | S. cerevisiae deletion strains, locus YMR129W, hits give low values 1.08 [resistant] | S. cerevisiae deletion strains, locus YMR231W, strain pep5, hits give low values 1.08 [resistant] | S. cerevisiae deletion strains, locus YNL071W, strain lat1, hits give low values 1.09 [resistant] | S. cerevisiae deletion strains, locus YNR049C, strain mso1, hits give low values 1.09 [resistant] | S. cerevisiae deletion strains, locus YOR265W, strain rbl2, hits give low values 1.09 [resistant] | S. cerevisiae deletion strains, locus YPL106C, strain sse1, hits give low values 1.16 [resistant] | S. cerevisiae deletion strains, locus YPL240C, strain hsp82, hits give low values 1.09 [resistant]
inactive: S. cerevisiae deletion strains, locus YAL021C, strain ccr4, hits give low values 1.07 | S. cerevisiae deletion strains, locus YAL026C, strain drs2, hits give low values 1.02 | S. cerevisiae deletion strains, locus YBL061C, strain skt5, hits give low values 1.08 | S. cerevisiae deletion strains, locus YBR009C, strain hhf1, hits give low values 1.02 | S. cerevisiae deletion strains, locus YBR023C, strain chs3, hits give low values 1.07 | S. cerevisiae deletion strains, locus YBR171W, strain sec66, hits give low values 1.09 | S. cerevisiae deletion strains, locus YBR231C, strain swc5, hits give low values 1.08 | S. cerevisiae deletion strains, locus YBR279W, strain paf1, hits give low values 1.06 | S. cerevisiae deletion strains, locus YCL011C, strain gbp2, hits give low values 1.05 | S. cerevisiae deletion strains, locus YCL016C, strain dcc1, hits give low values 1.03 | [3] 1.03 | S. cerevisiae deletion strains, locus YCL069W, strain vba3, hits give low values 1.07 | S. cerevisiae deletion strains, locus YDL005C, strain med2, hits give low values 1.08 | S. cerevisiae deletion strains, locus YDR159W, strain sac3, hits give low values 1.09 | S. cerevisiae deletion strains, locus YDR335W, strain msn5, hits give low values 1.02 | S. cerevisiae deletion strains, locus YDR392W, strain spt3, hits give low values 1.11 | S. cerevisiae deletion strains, locus YEL003W, strain gim4, hits give low values 1.03 | S. cerevisiae deletion strains, locus YEL037C, strain rad23, hits give low values 1.07 | S. cerevisiae deletion strains, locus YER015W, strain faa2, hits give low values 1.02 | S. cerevisiae deletion strains, locus YFR010W, strain ubp6, hits give low values 1.1 | S. cerevisiae deletion strains, locus YGL167C, strain pmr1, hits give low values 1.08 | S. cerevisiae deletion strains, locus YGL173C, strain kem1, hits give low values 1.02 | S. cerevisiae deletion strains, locus YGL240W, strain doc1, hits give low values 1.03 | S. cerevisiae deletion strains, locus YGL253W, strain hxk2, hits give low values 1.02 | S. cerevisiae deletion strains, locus YHR027C, strain rpn1, hits give low values 1.05 | [9] 0.992 | S. cerevisiae deletion strains, locus YHR079C, strain IRE1, hits give low values 0.998 | S. cerevisiae deletion strains, locus YHR142W, strain chs7, hits give low values 1.08 | S. cerevisiae deletion strains, locus YJL092W, strain hpr5, hits give low values 1.07 | S. cerevisiae deletion strains, locus YJL095W, strain BCK1, hits give low values 0.957 | S. cerevisiae deletion strains, locus YJL164C, strain tpk1, hits give low values 1.05 | S. cerevisiae deletion strains, locus YJL166W, strain qcr8, hits give low values 1.01 | S. cerevisiae deletion strains, locus YJR066W, strain TOR1, hits give low values 0.957 | S. cerevisiae deletion strains, locus YKL160W, strain elf1, hits give low values 1.06 | S. cerevisiae deletion strains, locus YLL001W, strain dnm1, hits give low values 1.06 | S. cerevisiae deletion strains, locus YLR027C, strain aat2, hits give low values 1.07 | S. cerevisiae deletion strains, locus YLR113W, strain HOG1, hits give low values 0.999 | S. cerevisiae deletion strains, locus YLR221C, strain rsa3, hits give low values 1.01 | S. cerevisiae deletion strains, locus YLR258W, strain gsy2, hits give low values 1.07 | S. cerevisiae deletion strains, locus YLR262C, strain YPT6 (second series), hits give low values 1.09 | S. cerevisiae deletion strains, locus YLR320W, strain mms22, hits give low values 1.06 | S. cerevisiae deletion strains, locus YLR342W, strain FKS1, hits give low values 1.04 | S. cerevisiae deletion strains, locus YLR357W, strain rsc2, hits give low values 1.08 | S. cerevisiae deletion strains, locus YLR370C, strain arc18, hits give low values 1.04 | S. cerevisiae deletion strains, locus YLR384C, strain iki3, hits give low values 1.08 | S. cerevisiae deletion strains, locus YML120C, strain ndi1, hits give low values 1.03 | S. cerevisiae deletion strains, locus YMR058W, strain fet3, hits give low values 0.967 | S. cerevisiae deletion strains, locus YMR205C, strain PFK2, hits give low values 1.11 | S. cerevisiae deletion strains, locus YNL183C, strain NPR1, hits give low values 0.862 | S. cerevisiae deletion strains, locus YNL209W, strain ssb2, hits give low values 1.04 | S. cerevisiae deletion strains, locus YNL248C, strain rpa49, hits give low values 1.03 | S. cerevisiae deletion strains, locus YNL322C, strain KRE1 (second series), hits give low values 1.08 | S. cerevisiae deletion strains, locus YOR001W, strain rrp6, hits give low values 1.05 | S. cerevisiae deletion strains, locus YOR070C, strain gyp1, hits give low values 1.05 | S. cerevisiae deletion strains, locus YOR080W, strain dia2, hits give low values 1.06 | S. cerevisiae deletion strains, locus YOR083W, strain WHI5, hits give low values 0.992 | S. cerevisiae deletion strains, locus YOR106W, strain vam3, hits give low values 0.999 | S. cerevisiae deletion strains, locus YOR231W, strain MKK1, hits give low values 1.01 | S. cerevisiae deletion strains, locus YOR270C, strain vph1, hits give low values 1.15 | S. cerevisiae deletion strains, locus YOR290C, strain snf2, hits give low values 1.06 | S. cerevisiae deletion strains, locus YPL051W, strain arl3, hits give low values 1.07 | S. cerevisiae deletion strains, locus YPL078C, strain atp4, hits give low values 1.03 | S. cerevisiae deletion strains, locus YPL256C, strain CLN2, hits give low values 1.05
